SMILES strings stand for the structures. Counter-ions that a name gives are not always drawn. ± gives the standard deviation of the averaged measurements.

For one experiment, the system named is Escherichia coli ATCC BAA-2469. The experiment in a line: percent growth inhibition of drug + antibiotic vs DMSO control; higher = more growth inhibition. To be noted: antibiotic (0.125x MIC): ciprofloxacin; 7 µM. The procedure: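 Prestwick drugs tested at 20 uM and 7 uM with an antibiotic at 0.125x MIC (16 mg/L when MIC >128 mg/L) against E. coli ATCC BAA-2469 (NDM-1) in CAMHB, 384-well plates, duplicate runs. Percent growth inhibition was computed from OD600 (24 h minus 0 h) relative to DMSO wells. Drug + DMSO-only wells are also given. […]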
As for `NCC1(CC(=O)O)CCCCC1` [Gabapentin], the percent growth inhibition stood at 4.43 ± 4.2%.

Consider `O=C([O-])c1ccccc1-c1c2cc(Br)c(=O)cc-2oc2[c]([Hg+])c([O-])c(Br)cc12.[Na+].[Na+].[OH-]` [Merbromin], for which the percent growth inhibition worked out at 0.00817 ± 2.1%.

Staying with this experiment, now noted: antibiotic (0.125x MIC): ciprofloxacin; 20 µM.
`NCC1(CC(=O)O)CCCCC1` [Gabapentin]: the percent growth inhibition was 9.67 ± 14%.

Staying with this experiment, now noted: antibiotic (0.125x MIC): gentamicin; 7 µM.
Regarding `C[C@]12CC[C@H](O)C[C@@H]1CC[C@@H]1[C@@H]2CC[C@]2(C)C(=O)CC[C@@H]12` [Epiandrosterone], the percent growth inhibition stood at 0.433 ± 1.2%.

As for `O=C(CCCN1CCC2(CC1)C(=O)NCN2c1ccccc1)c1ccc(F)cc1` [Spiperone], the percent growth inhibition is 7.21 ± 1%.

Staying with this experiment, now noted: antibiotic (0.125x MIC): meropenem; 7 µM.
Turning to `NCC1(CC(=O)O)CCCCC1` [Gabapentin], the percent growth inhibition is -2.95 ± 1.7%.

Turning to `O=C([O-])c1ccccc1-c1c2cc(Br)c(=O)cc-2oc2[c]([Hg+])c([O-])c(Br)cc12.[Na+].[Na+].[OH-]` [Merbromin], the percent growth inhibition was determined as 0.439 ± 4%.

The same experiment, now with this note: antibiotic (0.125x MIC): meropenem; 20 µM.
As for `Oc1cc(Cl)ccc1Oc1ccc(Cl)cc1Cl` [Triclosan], the percent growth inhibition worked out at 97 ± 4.5%.

Consider `CN1[C@@H]2CC[C@H]1C[C@@H](OC(=O)C(CO)c1ccccc1)C2` (some centres undefined) [Atropine sulfate monohydrate], for which the percent growth inhibition was determined as 0.268 ± 1.2%.

These data come from the supplement of paper PMC6658780.
